Results reported in PubChem BioAssay (NCATS).
Results filed as inconclusive are left out. Calls of active or inactive are those of the source. The call rests on the fitted dose curve.

Assay: Cell Viability - BJ (AID 421);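 further: cells exposed to compound for 40 hours at 37 °C before readout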
Settings: BJ fibroblast viability, qHTS
Outline: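 Luminescent ATP signal (CellTiter-Glo, 20 min at room temperature) served as the read-out of viable BJ cells after 40 hours of compound treatment. Responses were scaled between DMSO and 100 uM tamoxifen, and AC50 values were obtained by Hill modeling.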
Potency means the concentration at half of the fitted maximal effect.

Q: With Brc1ccccc1 as the compound, how does the Potency read?
A: > 92 µM (inactive)

Q: For CCOP(=S)(OCC)SCSC(C)(C)C, which Potency is on record?
A: > 92 µM (inactive)

Q: With C=C(C)C#N as the compound, how does the Potency read?
A: > 92 µM (inactive)

Q: Which Potency does the source give for CCSC(=O)Cl here?
A: > 92 µM (inactive)

Q: Which Potency does the source give for Cc1cccc([N+](=O)[O-])c1 here?
A: > 92 µM (inactive)

Q: Which Potency does the source give for Nc1c(Cl)c(Cl)nc(C(=O)O)c1Cl here?
A: > 92 µM (inactive)

Q: Which Potency does the source give for CC(C)(C)OOC(C)(C)C here?
A: > 92 µM (inactive)

Q: With C=C(C)C(=O)OCC1CO1 (stereo not given) as the compound, how does the Potency read?
A: > 92 µM (inactive)

Q: For Cc1ccc([N+](=O)[O-])cc1C, which Potency is on record?
A: > 92 µM (inactive)

Q: For O=[N+]([O-])c1ccc(Cl)c(Cl)c1, which Potency is on record?
A: > 92 µM (inactive)

Q: Which Potency does the source give for C=CC(=C)C here?
A: > 92 µM (inactive)

Q: Which Potency does the source give for Cc1ccc2ccccc2c1 here?
A: > 92 µM (inactive)

Q: With Nc1ccccc1Cl as the compound, how does the Potency read?
A: > 92 µM (inactive)

Q: For Clc1ccc2ccccc2c1, which Potency is on record?
A: > 92 µM (inactive)

Q: For [O-][Br+2]([O-])O, which Potency is on record?
A: > 92 µM (inactive)

Q: With Clc1nc(Cl)nc(Nc2ccccc2Cl)n1 as the compound, how does the Potency read?
A: > 92 µM (inactive)

Q: With OCC1CO1 (stereo not given) as the compound, how does the Potency read?
A: > 92 µM (inactive)

Q: For C=CCOC(=O)c1ccccc1N, which Potency is on record?
A: > 92 µM (inactive)

Q: With C=CC(N)=O as the compound, how does the Potency read?
A: > 92 µM (inactive)

Q: Which Potency does the source give for CC(C)(c1ccccc1)c1ccc(O)cc1 here?
A: > 92 µM (inactive)

Q: For CCN(CC)c1ccccc1, which Potency is on record?
A: > 92 µM (inactive)

Q: Which Potency does the source give for S=C=Nc1cccc2ccccc12 here?
A: > 92 µM (inactive)

Q: Which Potency does the source give for N#CCCCl here?
A: > 92 µM (inactive)

Q: With O=NN(CCO)CCO as the compound, how does the Potency read?
A: > 92 µM (inactive)

Q: With Cc1ccccc1N as the compound, how does the Potency read?
A: > 92 µM (inactive)

Q: Which Potency does the source give for C=CCOC(C)=O here?
A: > 92 µM (inactive)

Q: For CCCC(=O)Cl, which Potency is on record?
A: > 92 µM (inactive)

Q: For NC(=S)Nc1ccccc1, which Potency is on record?
A: > 92 µM (inactive)

Q: For O=C(Cl)/C=C/C(=O)Cl, which Potency is on record?
A: > 92 µM (inactive)

Q: For C=C(Cl)Cl, which Potency is on record?
A: > 92 µM (inactive)

Q: For ClCBr, which Potency is on record?
A: > 92 µM (inactive)

Q: For COc1ccc(C=O)cc1OC, which Potency is on record?
A: > 92 µM (inactive)

Q: Which Potency does the source give for C=CC(=O)OCC here?
A: > 92 µM (inactive)

Q: Which Potency does the source give for c1nc[nH]n1 here?
A: > 92 µM (inactive)

Q: For c1ccc2c(c1)CCCC2, which Potency is on record?
A: > 92 µM (inactive)

Q: With CCCSC(=O)Cl as the compound, how does the Potency read?
A: > 92 µM (inactive)

Q: Which Potency does the source give for Clc1cccc(C(Cl)(Cl)Cl)n1 here?
A: > 92 µM (inactive)

Q: For O=NN(c1ccccc1)c1ccccc1, which Potency is on record?
A: > 92 µM (inactive)

Q: For C1CCC2CCCCC2C1 (stereo not given), which Potency is on record?
A: > 92 µM (inactive)

Q: With CC(O)CCl (stereo not given) as the compound, how does the Potency read?
A: > 92 µM (inactive)
